Among the data in PubChem BioAssay (NCI) are growth values, retold here.

What all share (assay): NCI-60 one-dose screen, 48 h (100 = growth as untreated, 0 = no growth, -100 = all killed)
Details in all cases: 10 µM unless noted

The subject of assay [1] is SR leukemia.
Assay [2] deals with RPMI-8226 leukemia.
Assay [3] has as its system OVCAR-8 ovarian.
Assay [4] relates to OVCAR-5 ovarian.
Assay [5] concerns OVCAR-4 ovarian.
Assay [6] relates to SK-OV-3 ovarian.
For assay [7], the system named is IGROV1 ovarian.
The subject of assay [8] is OVCAR-3 ovarian.
In assay [9] the test system is HS 578T breast.
Assay [10] relates to NCI/ADR-RES ovarian.
Assay [11] relates to T-47D breast.
Assay [12] deals with BT-549 breast.
The subject of assay [13] is MDA-MB-435 melanoma.
The subject of assay [14] is SW-620 colon.
In assay [15] the test system is MCF7 breast.
In assay [16] the test system is HCT-116 colon.
The test system of assay [17] is HCC-2998 colon.
The test system of assay [18] is KM12 colon.

Where “and” joins values, the source holds several entries; their conditions need not be identical. Identical values can stand only once. The panel holds about 83,000 compounds, 20% with a hit somewhere; the sample as a whole holds those more often.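 Percent growth is the endpoint: 0 to 100 indicates growth inhibition (40 means 60% inhibition), 0 means no net growth, and negative values indicate cell death.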 Calls of active or inactive are those of the source. How the source made its calls: active means growth percent below 10; inactive means the rest.

Regarding `COC(=O)CCSC1=C(C)C(=O)c2ccccc2C1=O`, the growth is 71% (inactive) in assay [1]; 45.3% (inactive) in assay [2]; 85.8% (inactive) in assay [3]; 104% (inactive) in [4]; 75.6% (inactive) in assay [5]; 97.7% (inactive) in assay [6]. The growth in assay [7] was 80.8% (inactive); in [8], 69% (inactive); in [9], 91.8% (inactive); in assay [10], 83.5% (inactive); in assay [11], 43.5% (inactive); in [12], 88.8% (inactive). The growth is 106% (inactive) in [13]; 96.3% (inactive) in [14]; 73.3% (inactive) in assay [15]; 91.5% (inactive) in assay [16]; 111% (inactive) in assay [17]; 82.7% (inactive) in assay [18].

In the case of `CCOP(=O)(OCC)OC[C@]12CCC(C)(C)CC1C1=CC[C@@H]3[C@@]4(C)CCCNC(C)(C)[C@@H]4CC[C@@]3(C)[C@]1(C)CC2` (some centres undefined), the growth in [1] is -24.1% (active); in [2], -1.77% (active); in assay [3], 90.2% (inactive); in assay [4] it was 102% (inactive); in assay [5], 80.9% (inactive); in assay [6] it was 112% (inactive). The growth in assay [7] is 44.5% (inactive); in assay [8], 97.1% (inactive); in assay [9], 88.7% (inactive); in assay [10] it was 73.7% (inactive); in assay [11] it was 79.2% (inactive); in assay [12], 104% (inactive). Moreover, the growth was 90.6% (inactive) in assay [13]; 66.3% (inactive) in assay [14]; 35.1% (inactive) in assay [15]; 20.4% (inactive) in assay [16]; 26.6% (inactive) in assay [17]; 88.7% (inactive) in [18].

Turning to `C/C=C/CC(C)C(O)[C@H](NC(=O)[C@@H]1CCCN1C(=O)[C@](C)(CC)NC(=O)CCCCCCCCC)C(=O)N[C@@](C)(CC)C(=O)N[C@@H](CCC(N)=O)C(=O)N[C@H](CCC(N)=O)C(=O)NC(C)(C)C(=O)NC(C)(C)C(=O)N[C@@H](CCC(N)=O)C(=O)N[C@H](CC(C)C)C(=O)N[C@H](CO)CC(C)C` (some centres undefined), the growth in assay [1] was 12.6% (inactive) and 1.7% (active); in assay [2], 50.5% (inactive) and -38.3% (active); in assay [3] it was 42.1% (inactive) and -54.9% (active); in assay [4], 71% (inactive) and -92% (active); in [5] it was 86.8% (inactive) and 43.1% (inactive); in assay [6] it was 107% (inactive) and 19.3% (inactive). The growth in assay [7] was 52.1% (inactive) and -14.1% (active); in assay [8] it was 7.49% (active); in assay [9], 6.26% (active) and -64.4% (active); in assay [10] it was 71.4% (inactive) and -70.3% (active); in [11], 61.9% (inactive) and -23.3% (active); in assay [12], -72.4% (active). Also, the growth in assay [13] was 17.4% (inactive) and -95.1% (active); in assay [14], 83.1% (inactive) and 14.5% (inactive); in [15], 51.9% (inactive) and -62.3% (active); in assay [16], 70.6% (inactive) and -7.45% (active); in [17], 32.6% (inactive) and -57.5% (active); in [18], 21.6% (inactive) and -65% (active).

As to `COc1ccc(C(C)=C(c2ccc(OCCN3CCCCCC3)cc2)c2ccc(OCCN3CCCCCC3)cc2)cc1`, the growth in assay [1] is -12.1% (active); in assay [2] it was -44.9% (active); in assay [3] it was 0.8% (active); in [4], 22.9% (inactive); in [5], -66.7% (active); in assay [6], 72.9% (inactive). Also, the growth in [7] was -67.9% (active); in [8] it was -47.2% (active); in [9] it was -52.1% (active); in assay [10], -60% (active); in [11], -32.2% (active); in [12], 13.2% (inactive). For the same compound, the growth in assay [13] was -83.7% (active); in assay [14], -50.4% (active); in assay [15] it was -72.4% (active); in assay [16], -93% (active); in assay [17], -79.3% (active); in assay [18], -24.8% (active).

As to `C#CCN(C)CCCOc1ccc(NCc2ccc(/C=C/C(=O)NO)cc2)cc1Cl`, the growth was 9.72% (active) in [1]; 8.55% (active) in [2]; 11.9% (inactive) in assay [3]; 6.62% (active) in assay [4]; 22.4% (inactive) in [5]; -11.3% (active) in [6]. Moreover, the growth in assay [7] was -35.7% (active); in assay [8], 11% (inactive); in assay [9], 10.7% (inactive); in [10], -8.39% (active); in assay [11] it was 1.04% (active); in assay [12], 18.8% (inactive). Further, the growth is -25.3% (active) in assay [13]; 10.1% (inactive) in assay [14]; 10.4% (inactive) in assay [15]; 9.47% (active) in assay [16]; -43.2% (active) in [17]; 5.72% (active) in [18].

Turning to `O=C(CSc1nnc(-c2cccs2)n1-c1ccccc1)Nc1ccccc1`, the growth was 61.3% (inactive) in [1]; 99.7% (inactive) in [2]; 53.5% (inactive) in assay [3]; 96.7% (inactive) in [4]; 56.3% (inactive) in assay [5]; 80.1% (inactive) in assay [6]. The growth in [7] was 89.9% (inactive); in [8], 84.2% (inactive); in assay [9], 33.2% (inactive); in [10] it was 61.9% (inactive); in assay [11] it was 78.4% (inactive); in [12] it was 85.5% (inactive). For the same compound, the growth in [13] is 57.9% (inactive); in assay [14], 87.2% (inactive); in assay [15] it was 80.3% (inactive); in assay [16] it was 75.4% (inactive); in assay [17], 111% (inactive); in assay [18] it was 84.8% (inactive).

Consider `N#Cc1cnc2ccc(-c3cnc4n[nH]nc4c3)cc2c1N1CCc2cc(F)c(Cl)cc21`, for which the growth in [1] was 3.77% (active); in [2], 15.8% (inactive); in [3], 16.7% (inactive); in assay [4], 31.6% (inactive); in assay [5] it was -16.9% (active); in assay [6] it was -0.177% (active). For the same compound, the growth in assay [7] is -8.77% (active); in [8] it was 26.2% (inactive); in assay [9], -10.7% (active); in assay [10], 45% (inactive); in assay [11] it was 1.2% (active); in assay [12], 3.78% (active). Also, the growth in [13] was 19.5% (inactive); in assay [14], 26.8% (inactive); in [15] it was 8.34% (active); in [16], 23.7% (inactive); in assay [17], 22.5% (inactive); in assay [18], 17.4% (inactive).

As to `Cc1ccc(NC2=C(Cl)C(=O)c3nc(C)ccc3C2=O)c(C)c1`, the growth in assay [1] was 10.3% (inactive); in assay [2], -10.4% (active); in assay [3] it was 28.3% (inactive); in assay [4], -1.15% (active); in [5], -96.5% (active); in assay [6], 117% (inactive). Moreover, the growth in assay [7] was -58.8% (active); in assay [8] it was -98.6% (active); in [9], 6.94% (active); in [10], 4.37% (active); in assay [11], -46.1% (active); in [12], 62.9% (inactive). Moreover, the growth in assay [13] was -90% (active); in assay [14], -29.4% (active); in assay [15], -64.4% (active); in [16], -67.7% (active); in assay [17], 64.6% (inactive); in [18] it was 44.9% (inactive).
